According to PubChem BioAssay (Tox21):
“And” between values parts separate entries of the source, which are not always exact repeats. Equal entries are not always repeated. Records with an inconclusive call do not appear. Some compounds were tested as several samples or in several runs, with calls that do not always agree. The source made the active and inactive calls. Unless noted, calls come from the whole dose curve; as a rule, active = well fitted curve in the direction sought with a large enough effect in the repeat runs; inconclusive = weak or mixed curves; inactive = no such curve, though single readings can be large; an effect the other way counts as inactive or inconclusive.

Experiments:
[1] = qHTS assay to identify small molecule antagonists of the glucocorticoid receptor (GR) signaling pathway - cell viability counter screen (AID 720693); note: nearly all actives have a fitted effect of over 55% in size
[2] = qHTS assay for identifying genotoxic compounds that show differential cytotoxicity against isogenic chicken DT40 cell lines with known DNA damage response pathways - wild type cell line (AID 743012); note: nearly all actives have a fitted effect of over 60% in size; note: potency is the fitted concentration of half-maximal effect
Summary of the method: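 Cells (DT40 wild type, 300/well) are treated with DMSO-dissolved compounds after a ~0.5 h pre-incubation and kept 40 h at 37 C/5% CO2. Viability is then measured by CellTiter-Glo luminescence following 30 min at room temperature.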

[3] = qHTS assay for identifying genotoxic compounds that show differential cytotoxicity against isogenic chicken DT40 cell lines with known DNA damage response pathways - Rad54/Ku70 mutant cell line (AID 743015); note: nearly all actives have a fitted effect of over 60% in size; note: potency is the fitted concentration of half-maximal effect
[4] = qHTS assay to identify small molecule antagonists of the androgen receptor (AR) signaling pathway - cell viability counter screen (AID 743033; note: nearly all actives have a fitted effect of over 45% in size)
[5] = qHTS assay to identify small molecule antagonists of the androgen receptor (AR) signaling pathway using the MDA cell line - cell viability counter screen (AID 743041; note: nearly all actives have a fitted effect of over 45% in size)
Summary of the method: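 Viability counter screen run alongside the AR antagonist reporter: cells seeded 5 h before compound, R1881 added, 16 h incubation at 37C without CO2, fluorescent CellTiter-Fluor signal quantified.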

[6] = qHTS assay to identify small molecule antagonists of the thyroid receptor (TR) signaling pathway - cell viability counter screen (AID 743064); note: nearly all actives have a fitted effect of over 50% in size; note: potency is the fitted concentration of half-maximal effect
Summary of the method: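 Compounds were tested on GH3.TRE-Luc cells in the presence of T3 at 1 nM final. Following 23.5 h at 37 °C, cell viability was quantified by CellTiter-Fluor.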

[7] = qHTS assay to identify small molecule antagonists of the thyroid receptor (TR) signaling pathway (AID 743065); note: series mostly up to about 70 µM; nearly all actives have a fitted effect of over 55% in size
Summary of the method: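 GH3.TRE-Luc rat pituitary cells carrying two TR response elements driving luciferase were plated for 4 h, given compound plus 1 nM T3 (final), and incubated 23.5 h at 37 C. ONE-Glo luminescence measured reporter inhibition; CellTiter-Fluor fluorescence tracked cytotoxicity.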

[8] = tested on: thyroid hormone receptor (rat, GH3 cells); test: qHTS assay to identify small molecule agonists of the thyroid receptor (TR) signaling pathway (AID 743066; calls by dose curve)
[9] = target: Estrogen receptor (Homo sapiens) (UniProt P03372); test: qHTS assay to identify small molecule antagonists of the estrogen receptor alpha (ER-alpha) signaling pathway (AID 743069; active = well fitted curve in the direction sought with a large enough effect in the signal ratio in the repeat runs, not every such curve was filed as active; the % refers to the signal ratio)
Estrogen receptor (Homo sapiens), sequence (P03372 whole entry, looked up): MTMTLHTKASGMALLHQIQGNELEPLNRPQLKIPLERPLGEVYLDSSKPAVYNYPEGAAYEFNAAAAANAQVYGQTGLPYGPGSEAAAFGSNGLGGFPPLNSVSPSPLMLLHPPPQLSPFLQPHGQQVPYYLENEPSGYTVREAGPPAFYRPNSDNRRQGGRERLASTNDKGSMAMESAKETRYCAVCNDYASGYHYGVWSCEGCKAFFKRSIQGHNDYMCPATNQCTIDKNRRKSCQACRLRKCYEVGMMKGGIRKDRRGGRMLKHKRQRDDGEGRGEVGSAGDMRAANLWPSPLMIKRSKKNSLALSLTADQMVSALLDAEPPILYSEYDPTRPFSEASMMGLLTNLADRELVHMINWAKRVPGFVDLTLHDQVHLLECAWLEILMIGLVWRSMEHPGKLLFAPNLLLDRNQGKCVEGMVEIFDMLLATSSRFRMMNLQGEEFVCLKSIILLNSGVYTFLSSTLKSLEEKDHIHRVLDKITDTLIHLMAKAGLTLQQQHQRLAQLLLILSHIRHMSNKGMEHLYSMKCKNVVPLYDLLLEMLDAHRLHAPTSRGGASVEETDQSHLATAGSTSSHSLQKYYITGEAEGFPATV
Summary of the method: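 Estradiol-stimulated ER-alpha-UAS-bla HEK293 cells, 18 hr compound exposure at 37C. LiveBLAzer B/G substrate, 2 hr RT, fluorescence read.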

[10] = qHTS assay to identify small molecule antagonists of the estrogen receptor alpha (ER-alpha) signaling pathway - cell viability counter screen (AID 743074; calls by dose curve;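 note: HEK293 cells carrying ER-alpha-UAS-bla reporter stimulated with 17beta-estradiol; nearly all actives have a fitted effect of over 45% in size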)
[11] = target: Estrogen receptor (Homo sapiens) (UniProt P03372); test: qHTS assay to identify small molecule agonists of the estrogen receptor alpha (ER-alpha) signaling pathway (AID 743075; calls by dose curve;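 note: HEK293 GripTite cells with ER-alpha and UAS-driven beta-lactamase reporter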)
[12] = target: Estrogen receptor (Homo sapiens) (UniProt P03372); test: qHTS assay to identify small molecule agonists of the estrogen receptor alpha (ER-alpha) signaling pathway using the BG1 cell line (AID 743079); note: nearly all actives have a fitted effect of over 20% in size
[13] = qHTS assay to identify small molecule antagonists of the estrogen receptor alpha (ER-alpha) signaling pathway using the BG1 cell line (AID 743080; calls by dose curve;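 note: BG1 cells stimulated with 17beta-estradiol alongside compound; series mostly up to about 70 µM; nearly all actives have a fitted effect of over 25% in size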)
Summary of the method: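 After 5 days in phenol-red-free 10% charcoal-stripped FBS medium, BG1-Luc-4E2 cells were seeded, left 24 h at 37 C, co-treated with compounds and 17beta-estradiol for 21.5 h, then assayed for viability and luciferase.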

[14] = qHTS assay to identify small molecule antagonists of the estrogen receptor alpha (ER-alpha) signaling pathway using the BG1 cell line - cell viability counter screen (AID 743081);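 note: compound given together with 17beta-estradiol as the ER stimulus; series mostly up to about 70 µM; nearly all actives have a fitted effect of over 45% in size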
Aromatase (Homo sapiens) = Aromatase (Homo sapiens) (UniProt P11511); test: qHTS assay to identify aromatase inhibitors (AID 743083); note: nearly all actives have a fitted effect of over 55% in size; note: potency is the fitted concentration of half-maximal effect
Aromatase (Homo sapiens), sequence (P11511 whole entry, looked up): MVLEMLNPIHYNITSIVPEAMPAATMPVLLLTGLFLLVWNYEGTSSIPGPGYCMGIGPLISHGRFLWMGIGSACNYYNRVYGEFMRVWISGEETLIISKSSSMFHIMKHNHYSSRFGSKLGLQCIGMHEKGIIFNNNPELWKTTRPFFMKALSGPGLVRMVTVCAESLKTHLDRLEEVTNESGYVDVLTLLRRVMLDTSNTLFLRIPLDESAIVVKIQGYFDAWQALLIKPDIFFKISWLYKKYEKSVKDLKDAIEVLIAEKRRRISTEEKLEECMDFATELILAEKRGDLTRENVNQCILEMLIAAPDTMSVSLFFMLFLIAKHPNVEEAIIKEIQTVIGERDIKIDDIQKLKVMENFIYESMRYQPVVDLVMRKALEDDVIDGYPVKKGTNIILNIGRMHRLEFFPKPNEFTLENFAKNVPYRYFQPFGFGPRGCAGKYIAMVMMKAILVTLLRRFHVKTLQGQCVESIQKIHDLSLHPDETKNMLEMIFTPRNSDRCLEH

[15] = qHTS assay for identifying genotoxic compounds that show differential cytotoxicity against isogenic chicken DT40 cell lines with known DNA damage response pathways - Rev3 mutant cell line (AID 743014); note: nearly all actives have a fitted effect of over 55% in size; note: potency is the fitted concentration of half-maximal effect

Measured: Potency

CCCOC(=O)c1ccccc1C(=O)OCCC
not listed: [15]
inactive: all other assays above

CC(=O)/C=C/c1ccccc1
not listed: [7] | [8] | [9] | [11] | [12] | [13]
inactive: all other assays above

Nc1cc(Cl)cc(Cl)c1
not listed: [9] | [11] | [12] | [13]
inactive: all other assays above

ClC(Cl)c1ccccc1
not listed: [6]
inactive: all other assays above

C/C=C/c1ccc2c(c1)OCO2
not listed: [9] | [11] | [12] | [13]
inactive: all other assays above

C=C(C)C(=O)OCC(CC)CCCC (centres undefined)
not listed: [6]
inactive: all other assays above

CNC(=O)Oc1cccc2ccccc12
not listed: [2]
inactive: all other assays above

CCOC(=O)CC(SP(=O)(OC)OC)C(=O)OCC (centres undefined)
not listed: [9] | [10] | [11] | [12] | [13]
inactive: all other assays above

O=C(O)c1cc(Oc2ccc(C(F)(F)F)cc2Cl)ccc1[N+](=O)[O-]
not listed: [9] | [11] | [12] | [13]
inactive: all other assays above

Clc1cnc(Oc2ccc(Oc3ncc(Cl)cc3Cl)cc2)c(Cl)c1
inactive and 30.6 µM (active): [3]
not listed: [9] | [11] | [12] | [13]
inactive: all other assays above

CC[N+](=O)[O-]
not listed: [9] | [11] | [12] | [13]
inactive: all other assays above

ClCCOCCCl
not listed: [9] | [11] | [12] | [13]
inactive: all other assays above

COP(=S)(OC)SCN1C(=O)c2ccccc2C1=O
active: [2] 48.6 µM | [15] 61.6 µM
not listed: [9] | [11] | [12] | [13]
inactive: all other assays above

Oc1ccc(Cl)cc1
not listed: [9] | [11] | [12] | [13]
inactive: all other assays above

NNc1ccccc1
inactive and 60.4 µM (active): [15]
inactive and 48 µM (active): [3]
not listed: [7] | [9] | [11] | [12] | [13]
inactive: all other assays above

O=[N+]([O-])c1ccc(Cl)cc1
not listed: [9] | [11] | [12] | [13]
inactive: all other assays above

N#Cc1cccc(C#N)c1
not listed: [9] | [11] | [12] | [13]
inactive: all other assays above

CN(C)C(=O)C(c1ccccc1)c1ccccc1
not listed: [9] | [11] | [12] | [13]
inactive: all other assays above

O=S(=O)(O)OOS(=O)(=O)O
not listed: [9] | [11] | [12] | [13]
inactive: all other assays above

COC(=O)Nc1cccc(OC(=O)Nc2cccc(C)c2)c1
not listed: [9] | [11] | [12] | [13]
inactive: all other assays above

CC(=O)C1CCOC1=O (centres undefined)
not listed: [9] | [11] | [12] | [13] | [15]
inactive: all other assays above

CCOP(=S)(OCC)Oc1cc(C)nc(C(C)C)n1
inactive: [2] | [15] | [4] | [5] | [8] | [10] | [14]
inactive and 17.2 µM (active): [6] | Aromatase (Homo sapiens)
inactive and 30.6 µM (active): [3]
